Results taken from PubChem BioAssay AID1159580 (chemical genetic matrix, 2015).
Hit rate of the full screen: of about 5,500 compounds, about 2,000 (36%) were called active. Roughly 18% stayed inconclusive and do not appear here. Cut-off read from the data, not from the text of the source: active = normalized growth mostly below about 0.91 (no sharp cut-off); inconclusive = no clear call, values can overlap the other calls; inactive = mostly above about 0.92. Some of the results follow.

Experiment: chemical genetic growth profiling, strain panel (AID 1159580);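 note: tested at 20 µM; growth read once vehicle control cultures reached saturation at 30 °C; 1 = growth at the plate median or of vehicle wells; lower values mean less growth of the strain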
Conditions: S. cerevisiae deletion strains, growth OD
[1] = locus YAR019C, strain CDC15, stronger effect = lower value
[2] = locus YBL105C, strain PKC1, stronger effect = lower value
[3] = locus YBR135W, strain CKS1, stronger effect = lower value
[4] = locus YBR136W, strain MEC1, stronger effect = lower value
[5] = locus YBR160W, strain CDC28, stronger effect = lower value
[6] = locus YDL017W, strain CDC7, stronger effect = lower value
[7] = locus YDL028C, strain MPS1, stronger effect = lower value
[8] = locus YDL101C, strain DUN1, stronger effect = lower value
[9] = locus YDL108W, strain KIN28, stronger effect = lower value
[10] = locus YDL132W, strain cdc53, stronger effect = lower value
[11] = locus YDL214C, strain PRR2, stronger effect = lower value
[12] = locus YDR052C, strain DBF4, stronger effect = lower value
[13] = locus YDR054C, strain cdc34, stronger effect = lower value
[14] = locus YDR226W, strain ADK1, stronger effect = lower value
[15] = locus YDR477W, strain SNF1, stronger effect = lower value
[16] = locus YER123W, strain YCK3, stronger effect = lower value
[17] = locus YER133W, strain GLC7, stronger effect = lower value
[18] = locus YFL009W, strain cdc4, stronger effect = lower value
[19] = locus YFL029C, strain CAK1, stronger effect = lower value
[20] = locus YFR003C, strain YPI1, stronger effect = lower value
[21] = locus YFR019W, strain FAB1, stronger effect = lower value
[22] = locus YFR028C, strain CDC14, stronger effect = lower value
[23] = locus YGR040W, strain KSS1, stronger effect = lower value
[24] = locus YGR052W, strain FMP48, stronger effect = lower value
[25] = locus YGR092W, strain DBF2, stronger effect = lower value
[26] = locus YHR030C, strain SLT2, stronger effect = lower value
[27] = locus YHR079C, strain IRE1, stronger effect = lower value
[28] = locus YHR082C, strain KSP1, stronger effect = lower value
[29] = locus YHR205W, strain SCH9, stronger effect = lower value
[30] = locus YIL147C, strain SLN1, stronger effect = lower value
[31] = locus YJL095W, strain BCK1, stronger effect = lower value
[32] = locus YJL128C, strain PBS2, stronger effect = lower value
[33] = locus YJL157C, strain FAR1, stronger effect = lower value
[34] = locus YJR016C, strain ILV3, stronger effect = lower value
[35] = locus YJR066W, strain TOR1 (second series), stronger effect = lower value
[36] = locus YJR066W, strain TOR1, stronger effect = lower value
[37] = locus YKL048C, strain ELM1, stronger effect = lower value
[38] = locus YKL067W, strain YNK1, stronger effect = lower value
[39] = locus YKL101W, strain HSL1, stronger effect = lower value
[40] = locus YKL193C, strain SDS22, stronger effect = lower value
[41] = locus YKL203C, strain TOR2, stronger effect = lower value
[42] = locus YLR113W, strain HOG1, stronger effect = lower value
[43] = locus YLR133W, strain CKI1, stronger effect = lower value
[44] = locus YLR403W, strain SFP1, stronger effect = lower value
[45] = locus YML070W, strain DAK1, stronger effect = lower value
[46] = locus YMR001C, strain CDC5, stronger effect = lower value
[47] = locus YMR205C, strain PFK2 (second series), stronger effect = lower value
[48] = locus YMR277W, strain FCP1, stronger effect = lower value
[49] = locus YNL006W, strain LST8, stronger effect = lower value
[50] = locus YNL020C, strain ARK1, stronger effect = lower value
[51] = locus YNL161W, strain CBK1, stronger effect = lower value
[52] = locus YNL183C, strain NPR1, stronger effect = lower value
[53] = locus YNL207W, strain RIO2, stronger effect = lower value
[54] = locus YNL222W, strain SSU72, stronger effect = lower value
[55] = locus YNL307C, strain MCK1 (second series), stronger effect = lower value
[56] = locus YOL078W, strain AVO1, stronger effect = lower value
[57] = locus YOL136C, strain PFK27, stronger effect = lower value
[58] = locus YOR061W, strain CKA2, stronger effect = lower value
[59] = locus YOR119C, strain RIO1, stronger effect = lower value
[60] = locus YOR231W, strain MKK1, stronger effect = lower value
[61] = locus YOR329C, strain SCD5, stronger effect = lower value
[62] = locus YPL031C, strain PHO85, stronger effect = lower value
[63] = locus YPL153C, strain RAD53, stronger effect = lower value
[64] = locus YPL204W, strain HRR25, stronger effect = lower value
[65] = locus YPL209C, strain IPL1, stronger effect = lower value
[66] = locus YPL256C, strain CLN2, stronger effect = lower value
[67] = locus YPR025C, strain CCL1, stronger effect = lower value
[68] = locus YPR106W, strain ISR1, stronger effect = lower value
[69] = locus YPR111W, strain DBF20, stronger effect = lower value
[70] = strain NNK1, stronger effect = lower value
[71] = strain TSCII, stronger effect = lower value

Measured: normalized growth

N/C(=N/OC(=O)c1cnn(-c2ccc([N+](=O)[O-])cc2)c1C(F)(F)F)c1ccc(Cl)cc1
inactive: [1] 0.985 | [2] 0.972 | [3] 0.964 | [4] 0.971 | [5] 0.974 | [6] 0.984 | [7] 0.985 | [8] 0.992 | [9] 0.975 | [10] 0.974 | [11] 0.937 | [12] 0.983 | [13] 0.97 | [14] 0.982 | [15] 0.944 | [16] 0.96 | [17] 0.82 | [18] 0.982 | [19] 0.973 | [20] 0.98 | [21] 0.974 | [22] 0.979 | [23] 0.916 | [24] 1.06 | [25] 0.964 | [26] 1.01 | [27] 1.04 | [28] 1.07 | [29] 0.699 | [30] 0.979 | [31] 1.04 | [32] 0.98 | [33] 0.973 | [34] 0.976 | [35] 0.955 | [36] 1.01 | [37] 0.993 | [38] 0.972 | [39] 0.983 | [40] 0.982 | [41] 1.04 | [42] 0.98 | [43] 0.881 | [44] 0.74 | [45] 0.92 | [46] 0.981 | [47] 0.886 | [48] 0.981 | [49] 0.99 | [50] 0.989 | [51] 0.979 | [52] 1.01 | [53] 0.98 | [54] 0.969 | [55] 0.987 | [56] 0.969 | [57] 0.979 | [58] 0.912 | [59] 1.06 | [60] 0.961 | [61] 0.985 | [62] 0.974 | [63] 0.976 | [64] 1.01 | [65] 0.978 | [66] 0.961 | [67] 0.973 | [68] 0.993 | [69] 0.976 | [70] 0.995 | [71] 0.989

O=C(OCc1ccccc1Br)c1cc([N+](=O)[O-])cc([N+](=O)[O-])c1
inactive: [1] 0.973 | [2] 0.986 | [3] 0.969 | [4] 0.98 | [5] 0.988 | [6] 0.984 | [7] 0.981 | [8] 0.985 | [9] 0.969 | [10] 0.961 | [11] 0.846 | [12] 0.984 | [13] 0.965 | [14] 0.981 | [15] 0.841 | [16] 0.84 | [17] 0.888 | [18] 0.983 | [19] 0.975 | [20] 0.977 | [21] 0.905 | [22] 0.974 | [23] 0.868 | [24] 0.871 | [25] 0.757 | [26] 0.92 | [27] 0.96 | [28] 0.923 | [29] 0.83 | [30] 0.976 | [31] 0.92 | [32] 0.944 | [33] 0.825 | [34] 0.973 | [35] 0.781 | [36] 0.885 | [37] 0.922 | [38] 0.876 | [39] 0.88 | [40] 0.974 | [41] 0.939 | [42] 0.892 | [43] 0.887 | [44] 0.857 | [45] 0.825 | [46] 0.967 | [47] 0.842 | [48] 0.988 | [49] 0.974 | [50] 0.869 | [51] 0.988 | [52] 0.947 | [53] 0.966 | [54] 0.989 | [55] 0.877 | [56] 0.978 | [57] 0.867 | [58] 0.809 | [59] 0.952 | [60] 0.937 | [61] 0.973 | [62] 0.876 | [63] 0.866 | [64] 0.86 | [65] 0.984 | [67] 0.982 | [68] 0.976 | [69] 0.973 | [70] 0.977 | [71] 0.976

CC(C)/C(=N/OC(=O)c1ccc([N+](=O)[O-])cc1)c1ccccc1
active: [11] 0.148 | [23] 0.231 | [26] 0.337 | [35] 0.137 | [39] 0.242 | [42] 0.604 | [43] 0.175 | [44] 0.0636 | [46] 0.384 | [47] 0.126 | [49] 0.507 | [50] 0.174 | [51] 0.378 | [61] 0.637 | [66] 0.582
inactive: [1] 0.974 | [2] 0.965 | [4] 0.967 | [5] 0.957 | [6] 0.963 | [7] 0.955 | [8] 0.952 | [9] 0.962 | [12] 0.979 | [13] 0.955 | [14] 0.949 | [16] 0.909 | [20] 0.96 | [24] 0.814 | [25] 0.843 | [30] 0.96 | [31] 0.745 | [32] 0.943 | [34] 0.957 | [36] 0.769 | [37] 0.991 | [38] 0.911 | [41] 0.802 | [45] 0.909 | [52] 0.595 | [53] 0.955 | [59] 0.814 | [63] 0.671 | [65] 0.966 | [68] 0.978 | [69] 0.972 | [70] 0.97
